In the library only some 1.7% were active in any assay of this set; here they are far more common.
SSB-PriA inh = inhibitors of Klebsiella pneumoniae PriA binding to SSB C-terminal tail; AlphaScreen SSBct-PriA binding, biotinylated peptide; inhibition, % at 33 µM; actives 0.6% (n = 430,000); AID 1272365; in the data active means inhibition mostly above about 37%, no sharp cut-off; inactive means mostly below about 20%
DUSP3 inh = inhibitors of human VHR1 phosphatase (DUSP3); recombinant VHR phosphatase, pNPP absorbance; P51452; actives 0.52% (n = 290,000); AID 1654; inhibition, % at 13.3 µM; in the data active means inhibition above about 50%
SARS 3CLpro inh = SARS-CoV 3CLpro protease inhibition | actives 0.14% (n = 290,000) | inhibition, % at 6 µM | recombinant SARS-CoV 3CLpro, quenched FRET peptide cleavage; in the data active means inhibition above about 12%
CCHFV vOTU inh = blocks the CCHF virus ovarian tumor domain protease; CCHFV vOTU protease, Pep-AMC fluorescence; actives 0.55% (n = 370,000); AID 651958; inhibition, % at 11.5 µM; in the data active means inhibition above about 30%
RecA splice inh = Mtb RecA intein splicing inhibition; P9WHJ3; cell-free RecA intein splicing, fluorescence; inhibition, % (test concentration not listed); actives 0.75% (n = 290,000); AID 2221; in the data active means inhibition above about 30%
Target sequence (P9WHJ3 whole entry, looked up, canonical isoform): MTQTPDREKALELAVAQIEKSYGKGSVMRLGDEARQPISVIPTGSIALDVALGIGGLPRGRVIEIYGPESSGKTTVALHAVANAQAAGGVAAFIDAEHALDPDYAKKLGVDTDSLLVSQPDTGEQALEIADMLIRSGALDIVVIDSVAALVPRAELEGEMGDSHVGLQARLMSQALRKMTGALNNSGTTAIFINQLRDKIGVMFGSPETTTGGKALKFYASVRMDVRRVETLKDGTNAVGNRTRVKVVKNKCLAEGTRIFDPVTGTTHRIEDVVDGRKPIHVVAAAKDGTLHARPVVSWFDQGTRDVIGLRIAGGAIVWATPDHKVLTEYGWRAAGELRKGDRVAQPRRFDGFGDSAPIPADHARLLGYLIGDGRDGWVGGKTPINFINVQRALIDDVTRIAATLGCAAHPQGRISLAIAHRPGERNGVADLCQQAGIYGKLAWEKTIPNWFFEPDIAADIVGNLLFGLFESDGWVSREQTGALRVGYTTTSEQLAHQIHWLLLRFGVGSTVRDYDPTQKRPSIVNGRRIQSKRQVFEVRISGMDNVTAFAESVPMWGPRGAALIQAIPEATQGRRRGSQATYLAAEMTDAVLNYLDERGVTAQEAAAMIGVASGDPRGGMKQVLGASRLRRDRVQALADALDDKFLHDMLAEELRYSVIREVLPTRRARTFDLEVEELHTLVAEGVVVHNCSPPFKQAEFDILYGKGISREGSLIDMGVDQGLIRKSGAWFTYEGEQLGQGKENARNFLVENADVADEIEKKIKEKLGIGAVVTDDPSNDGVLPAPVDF
A number is an active result; – = inactive; · = not tested or not shown; + = active, no number.

SMILES	SSB-PriA inh	DUSP3 inh	SARS 3CLpro inh	CCHFV vOTU inh	RecA splice inh
Nc1cccc(N2CCCCC2=O)c1	–	·	·	·	·
O=C(NC(=S)Nc1ccccc1N1CCCC1)c1ccccc1[N+](=O)[O-]	57	–	–	–	–
S=C(NCCCN1CCOCC1)Nc1ccc(Cl)cc1Cl	–	55.4	–	–	–
Cn1cccc1-c1cc(C(=O)N/N=C/c2cccc(Br)c2)[nH]n1	47	·	·	·	·
CS(=O)(=O)c1ccc(CC(=O)Nc2nnc(C3CCCO3)o2)cc1 (centres undefined)	61.0	·	·	·	·
CS/C(=C\[N+](=O)[O-])Nc1ccc(OC(F)(F)F)cc1	–	–	–	–	57
Cc1ccc(CS(=O)(=O)CCC(=O)NCCCN2CCCC2)cc1	–	51	–	–	–
COC1(CNC(=O)C(=O)Nc2cccnc2)CCSC1 (centres undefined)	–	·	·	·	·
CCCN1CCCc2cc(CCNS(=O)(=O)c3ccc(OC)c(Cl)c3)ccc21	44.0	·	·	·	·
Brc1cc2c(cc1Br)OCCOCCOCCO2	–	–	–	–	–
O=C(c1csc(Nc2ccccc2)n1)N1CCN(Cc2ccc3c(c2)OCO3)CC1	+	·	·	·	·
C[C@H](NC(=O)c1ccco1)C(=O)Nc1nnc(SCc2ccccc2)s1	–	·	·	–	·
CC(C)(C)c1ccc(-c2csc(N)n2)cc1	–	·	·	·	·
CCCCCCCCn1c(NS(=O)(=O)c2ccccc2)c(S(=O)(=O)c2ccccc2)c2nc3ccccc3nc21	59.8	·	·	·	·
O=C(Cc1nnc(NC(=O)c2ccccc2)s1)NN=Cc1ccc(O)c(O)c1	–	·	·	·	·
Sc1n[nH]c(-c2ccccn2)n1	113	·	·	·	·
CC(C)c1ccc(/C=N/NC(=O)c2nnn(-c3nonc3N)c2CSC2=NCCS2)cc1	·	–	–	–	33.8
COc1ccc(N2CCC(CNC(=O)Nc3ccc(Cl)cc3)C2)cc1 (centres undefined)	–	52	–	–	–
CC[n+]1c(/C=C2\C=C(C)CC(C)(C)C2)sc2ccccc21	–	–	–	–	47
CN(Cc1ccccc1)C(=O)c1cn(C)c2ccc(S(=O)(=O)N3CCCC3)cc2c1=O	–	51.2	–	–	–
COc1ccc(CC(=O)N2CCN(Cc3nc(-c4ccc(Cl)cc4)cs3)CC2)cc1OC	–	·	·	·	·
COc1ccc(S(=O)(=O)N(C)CC(=O)N2CCN(C)CC2)cc1Cl	–	53	–	–	–
CCn1nc(C)cc1C(=O)N1CCCC(C(=O)c2ccc3ccccc3c2)C1 (centres undefined)	–	–	–	–	–
O=C(Cn1cnc2ccccc21)NCC1Cc2ccccc2CO1 (centres undefined)	–	·	·	·	·
Cc1ccnc(NC(=O)Nc2ccc3c(c2)N(C)C(=O)CS3)c1	–	–	–	–	–
SMILES	SSB-PriA inh	DUSP3 inh	SARS 3CLpro inh	CCHFV vOTU inh	RecA splice inh
COc1ccc2c(c1)CCc1sc(NC(=O)c3ccco3)nc1-2	–	–	–	·	–
CN(CCN1CCc2ccccc2C1)Cc1nc(-c2ccc3c(c2)OCO3)no1	–	–	–	–	–
Fc1ccc(-c2csc3ncnc(Nc4ccc5c(c4)OCCO5)c23)cc1	–	·	·	·	·
COC(=O)c1ccc(NC(=O)CSc2ncnc3c2nnn3-c2ccc(C)cc2)cc1	–	·	·	·	·
Cc1cc(N2CCN(c3ccc(C(F)(F)F)cc3[N+](=O)[O-])CC2)c2ccccc2n1	46	–	–	–	–
O=C(NC(=S)NCc1ccco1)c1ccc(Br)o1	45	·	·	·	·
COC(=O)c1ccc(C(C(=O)NC2CCCCC2)N(Cc2ccc(F)cc2)C(=O)Cc2cccs2)cc1 (centres undefined)	–	–	–	–	–
O=C(O)c1cc(-n2cccn2)ccn1	75	·	·	·	·
CC(C)(C)C1CCc2sc(C(=O)NNC(=O)CCl)cc2C1 (centres undefined)	–	–	–	–	67
c1ccc(-c2n[nH]c(-c3ccccn3)n2)nc1	93	–	–	–	–
CN(C)c1ncc(S(=O)(=O)c2ccc(Cl)cc2)c(-c2ccccc2)n1	–	–	–	–	–
CC(C)CN1C=C2C(=O)C(C)(OC(=O)C3CCCC3)C(=O)C=C2C=C1c1ccsc1 (centres undefined)	–	–	·	–	–
Cc1ccc2nc(N3CCN(S(=O)(=O)c4ccccc4F)CC3)[nH]c2c1	–	·	·	·	·
CCN(CC)CCN(C(=O)c1ccc(C(=O)c2ccccc2)cc1)c1nc2cc3c(cc2s1)OCO3	41	–	–	–	–
CCCN1CCCc2cc(CCNS(=O)(=O)c3ccc(OC)cc3)ccc21	62.0	·	·	·	·
Cc1ccc(-c2ccc(=O)n(CCCNC(=O)c3ccc4ccccc4n3)n2)cc1	–	·	·	·	·
COc1ccc2cc(C(=O)NCCCN3CCCC3=O)[nH]c2c1	39.8	–	–	–	–
O=C(/C=C/c1ccco1)NC(=S)Nc1ccccc1N1CCCC1	–	56	–	–	–
O=C(OC1CN(c2nc3ccccc3s2)C1)c1c[nH]c2ccccc12	–	·	·	·	·
O=C1C(Cl)=C(NCCCN2CCOCC2)C(=O)c2ccccc21	–	·	·	–	·
Cc1cccc(OCCn2cnc(Cl)c2Cl)c1	40	–	–	–	–
Nc1c(Cl)ncnc1NN=Cc1ccccn1	110.4	·	·	·	·
COc1ccc(-c2[nH]ncc2-c2nc(-c3cccs3)no2)cc1OC	–	·	·	·	·
O=C(CSC1=Nc2cccnc2Nc2ccccc21)N1CCN(c2ccccc2)CC1	38	·	·	·	·
Cc1ccc(NC(=O)CC2SC(=NN=C3NC(=O)CS3)NC2=O)cc1 (centres undefined)	–	·	·	·	·
SMILES	SSB-PriA inh	DUSP3 inh	SARS 3CLpro inh	CCHFV vOTU inh	RecA splice inh
O=C(NCCOc1ccc(-c2ccccn2)nn1)c1ccccc1C(F)(F)F	95	·	·	·	·
O=C(NCc1ccc(F)cc1)c1ccc(N2CCc3ccccc32)c([N+](=O)[O-])c1	74	–	–	–	–
CC(C)C(=O)Nc1c(C(=O)N2CCN(c3ncccn3)CC2)oc2ccccc12	–	53	–	–	–
CO[C@@]1(CNC(=O)COc2ccccc2C)CCSC1	–	·	·	·	·
Cc1ccc(-n2nc(C)c3c2OC(N)=C(C#N)C3c2ccncc2)cc1 (centres undefined)	–	–	–	–	·
O=C(NCCn1ccnc1-c1ncccn1)Nc1cccs1	124	·	·	·	·
Cc1[nH]c2ccccc2c1/C=N/NC(=O)c1ccccc1	·	–	–	–	–
Cc1nc(-c2ccccc2F)sc1CNC(=O)c1c(-c2ccccc2Cl)noc1C	–	·	·	·	·
Cn1c(NC(=O)c2cccc(Cn3cc(Cl)cn3)c2)nc2ccccc21	–	–	–	–	–
NS(=O)(=O)c1ccc(CCNc2cnc3cc(S(=O)(=O)N4CCCCC4)ccc3n2)cc1	102.0	·	·	·	·
Cc1ccc2nc(N3CC(C(=O)NC4CCN(Cc5ccccc5)CC4)C3)sc2c1	–	·	·	·	·
O=C(CCc1c[nH]c2ccccc12)NCC1COc2ccccc2O1 (centres undefined)	–	–	–	–	–
CCN1CCCc2cc(CCNC(=O)Nc3ccc(OC)c(OC)c3)ccc21	70	·	·	·	·
COc1ccccc1CN1C(=O)c2cccc3cccc(c23)C1=O	–	–	–	–	–
CN(CC#CCNS(=O)(=O)Cc1cccc(F)c1)Cc1ccccc1	–	·	·	·	·
Cn1cccc1Cc1nnc(SCC(=O)Nc2ccccc2F)n1-c1ccccc1	37	·	·	·	·
N/C(Cc1cccc2ccccc12)=N\OC(=O)c1cccs1	–	–	–	·	33
NC(=O)c1ccsc1NC(=O)CS(=O)(=O)c1ccc(Cl)cc1	–	56	–	–	–

Screening results from PubChem.
